The entries come from a sample that favours hits as a whole.
MITF inhib: inhibitors of MITF; TRPM1 promoter luciferase, luminescence, 24 h; inhibition, % (no concentration beside the values); hit rate 0.28% among 37,000; in the data active = inhibition above about 85%;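 note: human melanocyte line stably carrying TRPM1 promoter luciferase reporter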
YB-1 expression: YB-1 expression inhibition; delta delta Cp (YB-1 minus CDIP) (no concentration beside the values); U2OS, qRT-PCR YB-1 vs CDIP delta delta Cp, 16 h; active compounds read high; zero = DMSO, each unit about twofold; hit rate 0.37% among 30,000; AID 434959;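 active = delta delta Cp rounded down to an integer at or above 3, about 3 SD of DMSO wells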;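 note: higher means less YB-1 transcript or more CDIP transcript relative to DMSO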
Hedgehog inh: blocks Sonic Hedgehog signaling. inhibition, % (test concentration not listed). AID 2313. Shh-LIGHT2 Gli-luciferase reporter, 30 h. hit rate 2.1% among 22,000;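 active = mean inhibition across valid replicates above about 65%, limit read from the data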;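 note: pathway switched on by Shh-conditioned medium diluted 1 in 25 in low serum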
Active calls of the source: *.

How did O=c1c2ccccc2nc(SCc2ccc3c(c2)OCO3)n1-c1ccccc1 do in these assays?
MITF inhib: 29.4; YB-1 expression: -0.6

What do the screens show for `C[C@H]1CN([C@@H](C)CO)C(=O)c2cccc(NC(=O)Nc3ccc(F)cc3)c2O[C@H]1CN(C)S(=O)(=O)c1ccc(F)cc1`?
MITF inhib: -5.8; YB-1 expression: 0.584; Hedgehog inh: 83.2*

Results for CS(=O)(=O)c1sc(C(=O)O)c2c1C=CCC2 ?
MITF inhib: 12.3; YB-1 expression: -0.25

What do the screens show for `c1coc(CCC2NCCn3cccc32)c1` (stereo not given)?
MITF inhib: -4.0; YB-1 expression: 0.0222; Hedgehog inh: 3.4

How did C1=CN(c2ccccc2)C(C=NCc2ccccc2)=CS1 do in these assays?
MITF inhib: -6.1; YB-1 expression: -0.667; Hedgehog inh: -8.7

How did COc1ccc(NC(=O)N(C)C[C@H]2Oc3ccc(NS(=O)(=O)c4cn(C)cn4)cc3CC(=O)N([C@H](C)CO)C[C@H]2C)cc1 do in these assays?
MITF inhib: -9.1; YB-1 expression: -0.181; Hedgehog inh: 23.3

How did COc1ccc(NC(=O)N(C)C[C@@H]2Oc3ccc(NS(=O)(=O)c4ccc(Cl)cc4)cc3CC(=O)N([C@@H](C)CO)C[C@@H]2C)cc1 do in these assays?
MITF inhib: 12.1; YB-1 expression: 0.0396; Hedgehog inh: -13.1

Results for Cc1noc(C)c1S(=O)(=O)Nc1ccc2c(c1)CC(=O)N([C@@H](C)CO)C[C@H](C)[C@H](CN(C)C(=O)Nc1ccc(C(F)(F)F)cc1)O2 ?
MITF inhib: 2.1; YB-1 expression: 0.088; Hedgehog inh: 65.6*

What do the screens show for `COc1ccc(CC(=O)Nc2cccc(-c3nc4cc5ccccc5cc4[nH]3)c2)cc1`?
MITF inhib: -3.1; YB-1 expression: 0.0709

Results for CCOC(=O)c1ccc(NC(=O)Cn2c(=O)oc3ccccc32)cc1 ?
MITF inhib: 3.4

What do the screens show for `COc1ccc(/C=N/NC(=O)c2ccccn2)cc1O`?
YB-1 expression: -0.277

How did C[C@H](CO)N1C[C@H](C)[C@H](CN(C)S(C)(=O)=O)Oc2c(NC(=O)c3cnccn3)cccc2C1=O do in these assays?
MITF inhib: -9.5; YB-1 expression: 4.68*; Hedgehog inh: -23.2

Results for COC(=O)c1ccc(C=Nc2ccc3oc(-c4ccc(C)cc4)nc3c2)cc1 ?
MITF inhib: -12.2; YB-1 expression: -0.168; Hedgehog inh: -122.6

Results for N#CC(C#N)=C(Nc1ccccc1Cl)SCc1cccc(F)c1 ?
MITF inhib: 89.5*; YB-1 expression: 0.184; Hedgehog inh: 111.9*

Results for CC1(C)CC[C@@]2(C(=O)O)C(C1)C1=CCC3[C@@]4(C)CC[C@H](O[C@@H]5O[C@H](C(=O)O)[C@@H](O[C@@H]6OC[C@@H](O)[C@H](O)[C@H]6O)[C@H](O)[C@H]5O)C(C)(C)C4CC[C@@]3(C)[C@]1(C)C[C@H]2O (stereo not given in full) ?
YB-1 expression: -0.608; Hedgehog inh: 2.1

How did C[C@@H]1CN([C@@H](C)CO)C(=O)c2cccc(NC(=O)c3cnccn3)c2O[C@@H]1CN(C)Cc1ccncc1 do in these assays?
MITF inhib: 0.3; YB-1 expression: 2.67; Hedgehog inh: 4.5

Screening data from PubChem.
